Results on 15 compounds are retold here after PubChem BioAssay (NCATS).

A short description of experiment [1]: qHTS of Trypanosoma Brucei Inhibitors: LOPAC Validation (AID 624147). Put shortly: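 Glycolytic pyruvate kinase of T. brucei was incubated with substrate, test compound and 130 uM ADP for 45 minutes at room temperature. Luminescent Kinase-Glo Plus signal was measured after 10 minutes.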
(qHTS replaces the single test concentration by a dilution series.)

Experiment [2] has as its target Glucagon-like peptide 1 receptor (Homo sapiens) (UniProt P43220). As to the kind of experiment: qHTS of GLP-1 Receptor Agonists: LOPAC Validation (AID 624148).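 Further: higher luminescence signal means agonism.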 Put shortly: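 HEK293 cells stably co-expressing GLP-1R and a cAMP-responsive luciferase reporter, plated 12 hours before compound, then incubated 4-6 hr at 37 deg C. Luminescence read 12 min after detection reagent.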

Experiment [3] is described as follows: qHTS of Nrf2 Activators: LOPAC Validation (AID 624149). A digest of the protocol: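 AREc32_Fluc cells, 1000/well, OPTI-MEM + 5% FBS, o/n 37 deg C 5% CO2; compound pin-transfer, 24 hr 37 deg C; Steady-Glo 30 min RT, luminescence read.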
The nature of experiment [4]: HTS Assay for Allosteric Antagonists of the Human D2 Dopamine Receptor: Hit Validation in HTRF (AID 624455). Put shortly: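 HTRF read-out; cells stably expressing D1 receptor; hits scored for inhibition of D1-mediated response. Primary screen: calcium flux, force-coupled inducible Hek293 Trex D2 line, antagonism vs EC80 dopamine.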
On the technique in general: In TR-FRET formats the signal depends on donor and acceptor labels being close together.

The target in experiment [5] is Glutaminase kidney isoform, mitochondrial (Homo sapiens) (UniProt O94925). The experiment can be described thus: qHTS for Inhibitors of Glutaminase (GLS): LOPAC Validation (AID 624146). Further: potency means the concentration at half of the fitted maximal effect; nearly all actives have a fitted effect of over 60% in size. A digest of the protocol:
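Enzyme dispensed in phosphate buffer (45 mM, pH 8.2, 0.02% Tween-20), compounds pinned in, then 1 mM L-glutamine solution and the glutamate oxidase–HRP–Amplex Red mix added; fluorescence read immediately and again after 30 min at room temperature.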

Each structure is given as a SMILES string. Records with an inconclusive call do not appear. Where a call stands in place of a potency, no number is given. The source made the active and inactive calls. The call rests on the fitted dose curve; in most records, active means well fitted curve in the direction sought with a large enough effect; inconclusive means small, poorly fitted or top-dose-only effect, or another doubt; inactive means no such curve, though single readings can be large; an effect the other way counts as inactive or inconclusive.

Chain of Glucagon-like peptide 1 receptor (Homo sapiens) (P43220 whole entry, looked up): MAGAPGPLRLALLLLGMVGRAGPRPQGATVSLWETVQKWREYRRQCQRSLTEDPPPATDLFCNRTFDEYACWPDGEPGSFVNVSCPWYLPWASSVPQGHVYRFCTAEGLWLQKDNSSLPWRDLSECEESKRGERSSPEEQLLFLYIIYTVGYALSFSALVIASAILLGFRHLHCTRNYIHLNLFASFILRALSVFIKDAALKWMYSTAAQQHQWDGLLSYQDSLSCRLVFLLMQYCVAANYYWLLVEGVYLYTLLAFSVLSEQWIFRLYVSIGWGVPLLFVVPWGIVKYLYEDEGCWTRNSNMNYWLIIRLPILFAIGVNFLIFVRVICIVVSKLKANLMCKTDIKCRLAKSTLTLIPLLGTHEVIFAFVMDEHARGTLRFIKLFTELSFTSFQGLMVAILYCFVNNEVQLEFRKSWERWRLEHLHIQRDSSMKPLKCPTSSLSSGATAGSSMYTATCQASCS
Chain of Glutaminase kidney isoform, mitochondrial (Homo sapiens) (O94925 whole entry, looked up, canonical isoform): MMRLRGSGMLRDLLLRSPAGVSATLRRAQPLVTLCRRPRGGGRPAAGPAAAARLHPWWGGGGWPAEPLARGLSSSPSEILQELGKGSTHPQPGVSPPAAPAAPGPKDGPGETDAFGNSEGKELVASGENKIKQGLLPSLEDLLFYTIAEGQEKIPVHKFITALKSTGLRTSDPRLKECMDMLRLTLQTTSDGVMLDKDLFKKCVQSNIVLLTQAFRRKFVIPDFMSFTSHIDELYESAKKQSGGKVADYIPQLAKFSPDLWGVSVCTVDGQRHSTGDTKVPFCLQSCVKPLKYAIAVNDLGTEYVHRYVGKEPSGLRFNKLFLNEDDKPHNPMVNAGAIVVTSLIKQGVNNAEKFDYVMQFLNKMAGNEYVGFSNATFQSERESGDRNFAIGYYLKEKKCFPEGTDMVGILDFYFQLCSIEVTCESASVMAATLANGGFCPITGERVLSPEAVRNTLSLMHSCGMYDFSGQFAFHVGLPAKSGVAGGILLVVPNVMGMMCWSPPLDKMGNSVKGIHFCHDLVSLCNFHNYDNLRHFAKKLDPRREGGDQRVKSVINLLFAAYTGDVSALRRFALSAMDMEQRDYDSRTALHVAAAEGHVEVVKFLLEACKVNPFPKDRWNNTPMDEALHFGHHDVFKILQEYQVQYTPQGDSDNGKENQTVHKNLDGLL

Turning to `COc1ccc2c(c1)c(CCN1CCOCC1)c(C)n2C(=O)c1cccc(Cl)c1Cl`, the Potency entry in experiment [1], in experiment [3] and in experiment [4] was “inactive” throughout. Also, the compound was classed as inactive in experiment [2].
In the case of `CCCn1c(=O)c2[nH]c(C3CCCC3)nc2n(CCCOC(=O)c2ccc(S(=O)(=O)F)cc2)c1=O`, the Potency entry in experiment [1], in experiment [3] and in experiment [4] was “inactive” each time. Moreover, the result in experiment [2] was inactive.
In the case of `N#C/C(=C/c1ccc(O)c(O)c1)C(N)=S`, the Potency entry in experiment [1] and in experiment [4] was “inactive” each time. Moreover, in experiment [2], the call was inactive.
`C[Se]C[C@H](N)C(=O)O`: the compound was classed as inactive in experiment [2]. In addition, the Potency entry in experiment [3] and in experiment [4] was “inactive” throughout.
`NCCc1ccc(S(=O)(=O)F)cc1`: the Potency entry in experiment [1] and in experiment [4] was “inactive” throughout. The outcome in experiment [2] was inactive.
For `N=C(N)c1ccc(CS(=O)(=O)F)cc1`, the Potency result in experiment [1], in experiment [3] and in experiment [4] was “inactive” throughout. Moreover, in experiment [2], the compound was classed as inactive.
In the case of `Clc1cc(I)cc(Cl)c1NC1=NCCN1`, the Potency result in experiment [1] and in experiment [3] was “inactive” throughout. The result in experiment [2] was inactive.
Take `CCCC[N+]1(C)C2CC(OC(=O)[C@H](CO)c3ccccc3)CC1C1OC12` (some centres undefined): the Potency entry in experiment [1], in experiment [3] and in experiment [4] was “inactive” each time. In experiment [2], the result was inactive.
`Cc1[nH]c2ccc(O)cc2c1CCN`: the Potency entry in experiment [1], in experiment [3] and in experiment [4] was “inactive” throughout. Further, in experiment [2], the call was inactive.
Consider `NC(Cc1cc(O)c(O)cc1O)C(=O)O` (centres undefined), for which the Potency result in experiment [1] and in experiment [4] was “inactive” each time. For the same compound, the compound was called inactive in experiment [2].
Consider `N[C@@H](Cn1ccc(=O)[nH]c1=O)C(=O)O`, for which the Potency entry in experiment [1], in experiment [3] and in experiment [4] was “inactive” throughout. For the same compound, the outcome in experiment [2] was inactive.
Turning to `O=[N+]([O-])/C=C/c1ccc2c(c1)OCO2`, the Potency in experiment [5] is 12.6 µM (active). In addition, the outcome in experiment [2] was inactive. In addition, the Potency entry in experiment [3] and in experiment [4] was “inactive” each time.
For the compound `c1ccc2c(c1)[I+]c1ccccc1-2`, the Potency result in experiment [1] and in experiment [4] was “inactive” each time. In experiment [2], the call was inactive.
With `C[C@@H]1O[C@H](C[N+](C)(C)C)CS1`, the Potency result in experiment [1], in experiment [3] and in experiment [4] was “inactive” in each case. Besides, in experiment [2], the compound was called inactive.
Regarding `c1ccc2c(N3CCNCC3)cccc2c1`, the Potency entry in experiment [1], in experiment [3] and in experiment [4] was “inactive” in each case. For the same compound, in experiment [2], the call was inactive.
